Assay outcomes (PubChem BioAssay)
RORg inh: qHTS for inhibitors of ROR gamma transcriptional activity. Nuclear receptor ROR-gamma (Mus musculus), P51450. 5.4% of 310,000 active. AID 2551, 2010. Potency, µM (top dose mostly 53.6 µM), inactives show top-dose activity change, negative = inhibition, actives largely listed as inhibitors. Drosophila S2 Gal4-RORgamma UAS-luciferase reporter, 20 h; note: % is set by controls: 0 for no effect and ±100 for the full control effect; nearly all actives have a fitted effect of over 60% in size
Target sequence (P51450 whole entry, looked up, the tested form may be a part): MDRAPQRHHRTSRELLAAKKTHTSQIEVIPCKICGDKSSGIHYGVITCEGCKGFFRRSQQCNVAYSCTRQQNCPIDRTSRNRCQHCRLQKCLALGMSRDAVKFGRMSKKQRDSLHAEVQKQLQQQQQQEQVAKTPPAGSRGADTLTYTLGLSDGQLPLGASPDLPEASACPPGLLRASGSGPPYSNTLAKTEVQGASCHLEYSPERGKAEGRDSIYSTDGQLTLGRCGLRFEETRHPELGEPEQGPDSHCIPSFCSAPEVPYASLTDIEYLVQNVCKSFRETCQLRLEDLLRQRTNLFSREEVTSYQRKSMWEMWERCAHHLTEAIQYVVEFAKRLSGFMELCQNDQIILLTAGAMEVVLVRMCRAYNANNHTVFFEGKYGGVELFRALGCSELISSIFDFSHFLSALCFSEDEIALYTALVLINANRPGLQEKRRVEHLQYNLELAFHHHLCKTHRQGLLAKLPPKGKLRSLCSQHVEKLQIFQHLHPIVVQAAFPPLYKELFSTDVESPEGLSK
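Drosophila S2 cells stably expressing Gal4-DBD/mouse RORγ fusion under metallothionein promoter plus UAS-luciferase; compound 1 h, then 700 uM CuSO4 induction for 20 h at ambient temperature; inhibition read as reduced luminescence.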
VP16 counter: VP16 counterscreen qHTS for inhibitors of ROR gamma transcriptional activity; 3.5% of 310,000 active; AID 2546, 2010; Drosophila S2 Gal4-VP16 UAS-luciferase, luminescence, 20 h; Potency, µM (series often up to 53.6 µM), for the others: at the top dose activity, negative = inhibition, most hits filed as inhibitors;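 note: Gal4-VP16 expression switched on by copper sulfate through the metallothionein promoter; % is set by controls: 0 for no effect and ±100 for the full control effect; nearly all actives have a fitted effect of over 50% in size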
TGFb SMAD3 inh: qHTS for Inhibitors of TGF-b; HepG2 CAGA-GFP TGF-b/SMAD3 reporter, GFP fluorescence, 18 h; TGF-beta stimulated, 500 pg/mL final; Potency, µM (highest dose often 46.1 µM), for inactives: top-dose activity, negative = inhibition, hits mostly inhibitors; 1.2% of 410,000 active; note: % is set by controls: 0 for no effect and ±100 for the full control effect; nearly all actives have a fitted effect of over 65% in size
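Read-out: total well GFP (ex488/em500-530) summed from mean per-cell fluorescence. Cells: HEPG2 CAGA-GFP, 1% FBS DMEM, 18 h at 37 degrees C with 500 pg/mL final TGF-beta. Unstimulated wells served as the full-inhibition control; stimulated DMSO wells = 0%.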
S2 tox: Viability Counterscreen for Primary qHTS for Inhibitors of ATXN expression; S2 cells (HEK-293 line with an ATXN2-luciferase reporter) viability, CellTiter-Fluor protease fluorescence, 24 h; Potency, µM (doses to about 56.7 µM), hits mostly cytotoxic; 0.49% of 400,000 active; AID 651635, 2014; note: nearly all actives have a fitted effect of over 40% in size
ATXN2 expr inh: Primary qHTS for Inhibitors of ATXN expression | 0.72% of 360,000 active | Potency, µM (top dose mostly 57 µM), for inactives: at the highest dose activity change, negative = inhibition, usual class: inhibitors | HEK-293 ATXN2-luciferase reporter, luminescence, 24 h; note: % is set by controls: 0 for no effect and ±100 for the full control effect; nearly all actives have a fitted effect of over 55% in size
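ATXN2-luciferase reporter cells (luciferase flanked by upstream and downstream ATXN2 gene portions) were treated 24 h at 37 °C with compounds at up to 57 uM. SteadyGlo luminescence gave expression; GF-AFC fluorescence gave viability.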
HepG2 tox: qHTS for Inhibitors of TGF-b: Cytotox Counterscreen; Potency, µM (doses to about 46.1 µM), for inactives: at the top dose activity change, negative = cytotoxicity, most hits filed as cytotoxic; 0.76% of 410,000 active; HepG2 CAGA-GFP viability, ATP luminescence, 18 h
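CellTiter-Glo luminescence gave cytotoxicity after 18 hours at 37 degrees C. The cells were HepG2 CAGA-GFP in 1% FBS DMEM, stimulated with 500 pg/mL TGF-beta after compound addition. %Activity was normalised to no-cell wells (complete cell-killing) and DMSO (no toxicity), and curves were fitted and classified.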
Active calls of the source: *; i = inactive; u = inconclusive; x = no result given; [ ] = dose if it differs, or a comment. Only some compounds are listed: those with a hit (about 6.1% of all), similar ones and a draw of the others. Calls come from the whole dose curve; as a rule, active = well fitted curve in the direction sought with a large enough effect; inconclusive = small, poorly fitted or top-dose-only effect, or another doubt; inactive = no such curve, though single readings can be large; an effect the other way counts as inactive or inconclusive. Potency is the fitted concentration of half-maximal effect.

SMILES | RORg inh | VP16 counter | TGFb SMAD3 inh | S2 tox | ATXN2 expr inh | HepG2 tox
CCCCCCCCCCCCCCCCCCN(CCCCCCCCCCCCCCCCCC)c1ccc(/C=C/c2ccc(C=O)cc2)cc1 | x | x | -16% | x | x | -4%
CC(=O)c1ccc(-c2cc(F)cc3c2OC(CNC(=O)C(C)N2CCOCC2)C3)s1 (centres undefined) | x | x | x | i | x | x
Cc1oc(C(C)(C)C)cc1C(=O)NCc1ccc2c(c1)OCO2 | u | u | -29% | i | -14% | 5%
CC(C)C(=O)NC(=S)N1CCc2ccccc21 | 8.9µM* | u | -6% | i | -8% | -6%
CN(C(=S)NC(=O)/C=C/c1ccc(F)cc1)C1CCCCC1 | 1.3µM* | 2.5µM* | -23% | i | 16% | -20%
Cc1cc2c(cc1C)NC(c1c(C)n(C)n(-c3ccccc3)c1=O)C1=C(CC(C)(C)CC1=O)N2 (centres undefined) | 13µM* | -29% | 1% | i | 36% | -37%
CCCCCCC(O)(c1ccccc1)C(CN1CCOCC1)c1ccccc1 (centres undefined) | 37% | -23% | 16µM* | i | 5% | -57%
COc1ccccc1N=Nc1[nH]c2ccc(C)cc2c1O | 32% | 4% | 8% | i | 73% | -2%
CC(C)Nc1nc(NC(N)=S)nc(NC(C)(C)C)n1 | 11µM* | u | -7% | i | -6% | -3%
Cc1cccc(-n2ncc(C(=O)NCc3ccc4c(c3)OCO4)c2C2CCN(C(=O)OC(C)(C)C)CC2)c1 | x | x | -25% | x | x | -7%
CCN(CC)CCNC(=O)c1cc2c(=O)n(C)c3ccccc3c2s1 | -24% | -10% | -18% | i | -17% | -53%
O=C(N/N=C/c1ccc(N2CCOCC2)cc1)c1ccncc1 | x | x | 2% | i | -10% | 0%
COc1ccc(CCNc2nc(-c3ccc(C)cc3)cc(C(F)F)n2)cc1OC | x | x | -5% | i | -7% | -9%
CCCCS/C(N)=N/N=C/c1ccccc1O | 0.63µM* | 1.1µM* | u | u | -6% | -21%
CCC(=O)NC(=S)Nc1ccc(S(=O)(=O)NC2CCCCC2)cc1 | -25% | -3% | -9% | x | -11% | -6%
Cc1cc(SCC(=O)N/N=C/c2ccc(O)cc2O)nc2ccccc12 | -41% | u | -11% | i | 13µM* | -12%
CCCCCCCCN1[C@@H](CC(=O)O)c2ccc(/C=C/C(=O)O)cc2S1(=O)=O | x | x | 8% | x | x | 12%
CCOC(=O)Cc1ccc(NC(=O)NC(C)c2c(-n3cccc3)sc(C)c2C)cc1 (centres undefined) | x | x | x | x | x | -35%
CN(C)c1ccc(/C=N/NC(=O)c2ccccc2O)o1 | -24% | 2% | -2% | i | 11% | -3%
Cc1c(C(=O)N/N=C/c2ccccc2)[nH]c2ccc(Cl)cc12 | 18µM* | u | u | u | x | -31%
O=C(c1cccn1-c1nnc(N2CCCCC2)s1)N1CCN(c2ccccc2)CC1 | x | x | u | x | x | -7%
O=C(NCC(c1ccc2c(c1)OCO2)N1CCN(c2ccccc2)CC1)c1ccc(F)c(F)c1 (centres undefined) | x | x | u | u | -8% | -37%
CN(C)CCNc1ncnc2c1sc1nc(N3CCOCC3)c3c(c12)CC(C)(C)SC3 | -44% | u | -2% | u | 20µM* | -96%
CC(C)c1ccc(Cn2ccc3c4c(N)nc(NC5CC5)nc4ccc32)cc1 | 16µM* | u | x | x | 24µM* | x
COc1cc(=O)n2c(c1C(=O)NCc1ccc3c(c1)OCO3)CCN(C(=O)c1cccc(F)c1)CC2 | x | x | x | i | x | x
SMILES | RORg inh | VP16 counter | TGFb SMAD3 inh | S2 tox | ATXN2 expr inh | HepG2 tox
C=C(C)COc1ccc(-c2[nH]ncc2Oc2cccc(OC)c2)c(O)c1 | 6.3µM* | u | u | i | -34% | 18µM*
Clc1cccc(Cc2c(-c3cccc(Cl)c3)nc3ccc(Br)cn23)c1 | x | x | 14µM* | u | 5% | -29%
S=C(Nc1cccc(Cl)c1)N1CCN(Cc2ccccc2)CC1 | 10µM* | u | u | i | 0% | 6%
O=[N+]([O-])c1ccc(/C=N/N=C/c2ccc([N+](=O)[O-])o2)o1 | 1.1µM* | 4.5µM* | u | u | 17µM* | -16%
COc1ccc(NC(=O)CSc2nc(-c3cccs3)cc(C(F)(F)F)n2)cc1OC | x | x | u | i | -23% | -8%
CC(=O)Nc1ccc(C=NNc2ccc([N+](=O)[O-])cc2S(=O)(=O)Nc2ccccc2C(=O)O)cc1 | x | x | 2% | i | 5% | -4%
COc1ccccc1C(=O)Nc1ccc2c(c1)CCCN2C(=O)c1cccs1 | 39% | 5% | -12% | i | u | -54%
COc1ccc2c(c1)CC(N1CCN(C)CC1)c1cc(OC)ccc1S2 (centres undefined) | x | x | u | u | 28µM* | 16µM*
CC(C)n1c(NCc2cc(Cl)ccc2O)nc2ccccc21 | u | 1% | u | u | 28µM* | -40%
CCC(=O)Nc1ccccc1-c1nc2ccccc2n(CC(=O)c2ccc(Br)cc2)c1=O | x | x | 7% | x | x | -5%
Cc1cccc(C(=O)O/N=C/c2c(N3CCOCC3)n(C)c3ccccc23)c1 | 1.6µM* | 3.5µM* | x | x | x | x
COc1ccc(C(=O)N2CCN(C(=O)c3ccc(-c4ccccc4)cc3)CC2)cc1OC | 22% | 2% | 4% | i | -27% | -1%
Cc1cccc(N2CC(O)(c3cccs3)[N+]3=C2CCCC3)c1C (centres undefined) | 8% | 35µM* | -12% | i | x | -17%
Cc1cc(O)ccc1N=Cc1c(C(F)(F)F)[nH][nH]c1=O | 11µM* | u | u | i | x | -13%
C=CCC(c1ccccc1)N(C(C)=O)c1ccco1 (centres undefined) | 38% | -9%[10 µM] | 6% | i | 1% | -5%
CCC1CCCCN1C(=S)NC(=O)c1cc(S(=O)(=O)N2CCOCC2)ccc1C (centres undefined) | 2.2µM* | 4µM* | 1% | i | 11% | -1%
